Most compounds without a hit are left out; they make up all but 14% or so of the library.
Pf growth 48h: inhibits P. falciparum growth in the first generation, 48 h | P. falciparum luciferase growth in erythrocytes, 48 h | Potency, µM (doses to about 28.7 µM), for inactives: at the highest dose activity change, negative = inhibition, hits mostly inhibitors | 310,000 compounds, 5.9% hits | AID 504832; note: potency is the fitted concentration of half-maximal effect
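Growth was read as firefly luciferase luminescence after a 48 h, 37 C, 5% CO2 exposure of compounds to reporter-bearing P. falciparum cultures (0.1% parasitemia, 2% hematocrit final) in Albumax-supplemented RPMI 1640.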
FBPA Giardia inh: inhibitors of Giardia lamblia fructose-1,6-bisphosphate aldolase; purified Giardia FBPA; Potency, µM (highest dose often 59.6 µM), for the others: top-dose activity, negative = inhibition, usual class: inhibitors; 290,000 compounds, 0.71% hits; AID 2451; note: potency is the fitted concentration of half-maximal effect; nearly all actives have a fitted effect of over 55% in size
Target sequence (A8B2U2 whole entry, looked up): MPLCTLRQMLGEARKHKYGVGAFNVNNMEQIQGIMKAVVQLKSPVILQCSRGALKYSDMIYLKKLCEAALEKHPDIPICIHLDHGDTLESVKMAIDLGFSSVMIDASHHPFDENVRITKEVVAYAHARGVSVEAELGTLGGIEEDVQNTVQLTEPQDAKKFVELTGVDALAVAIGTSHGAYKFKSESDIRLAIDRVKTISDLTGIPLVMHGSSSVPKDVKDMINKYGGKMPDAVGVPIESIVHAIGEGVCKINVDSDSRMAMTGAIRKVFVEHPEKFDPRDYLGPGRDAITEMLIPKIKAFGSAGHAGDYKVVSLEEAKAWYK
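Giardia FBPA (40 nM reagent) was preincubated 10 min at RT with compound (up to 57.5 uM final), then substrate plus GAPDH/TPI/NAD/arsenate coupling system with diaphorase/resazurin was added; resorufin fluorescence (525/598 nm) was read after 20 min.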
HCMV inh: inhibitors of human cytomegalovirus; HFF cells, HCMV-luciferase reporter, 72 h; active compounds read low; activity change, negative = inhibition, % at 57.5 µM; 410,000 compounds, 4.5% hits; in the data active = activity change below about -60%; inconclusive = no clear call, values can overlap the other calls; inactive = above about -39%
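Two compound doses tested in HFFs infected with HCMV-luciferase, MOI 1 PFU/cell, 72 h at 37C. Lysate luminescence read with OneGlo; data normalized against buffer-only and 10uM Salinomycin inhibitor controls.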
Pf growth 96h: P. falciparum growth inhibition at 96 hour, primary screen for plastid delayed-death inhibitors. AID 504834. 320,000 compounds, 6.9% hits. P. falciparum luciferase reporter growth, 96 h. Potency, µM (titrated, usually from 28.7 µM), for inactives: at the highest dose activity change, negative = inhibition, usual class: inhibitors; note: potency is the fitted concentration of half-maximal effect
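Cell-based qHTS: luciferase-tagged P. falciparum in erythrocytes (2% hematocrit, 0.05% parasitemia final) incubated with compounds for 96 hours, 37 C, 5% CO2; luciferase detection reagent then added and luminescence measured.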
Sm TGR block: inhibitors of Schistosoma mansoni thioredoxin glutathione reductase | Q962Y6 | 360,000 compounds, 3% hits | purified TGR, DTNB reduction, TNB absorbance 405 nm | Potency, µM (series often up to 114 µM), for the others: at the top dose activity change, negative = inhibition, usual class: inhibitors | AID 485364; note: potency is the fitted concentration of half-maximal effect; nearly all actives have a fitted effect of over 60% in size
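Kinetic colorimetric format: TGR-catalysed, NADPH-driven DTNB reduction monitored via TNB absorbance. Enzyme dispensed at 20 nM; compound exposure 15 min at room temperature before reaction start.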
* marks the source's active call; other numbers are inactive results; i = inactive; u = inconclusive; x = no result shown; ! = a repeat was not active; [ ] = dose if it differs, or a comment. Unless noted, calls come from the whole dose curve; as a rule, active = well fitted curve in the direction sought with a large enough effect; inconclusive = small, poorly fitted or top-dose-only effect, or another doubt; inactive = no such curve, though single readings can be large; an effect the other way counts as inactive or inconclusive. % is set by controls: 0 for no effect and ±100 for the full control effect.

SMILES | Pf growth 48h | FBPA Giardia inh | HCMV inh | Pf growth 96h | Sm TGR block
O=C(Cn1c(=O)n(Cc2ccco2)c(=O)c2c3c(sc21)CCCCC3)c1ccccc1 | -11.5% | -1.4% | 52.1 | 0.0% | 35.5µM*
COc1ccc(CCNC(=O)Cc2c(C)c3cc4c(C)coc4cc3oc2=O)cc1OC | x | x | -3.5 | x | 1.9%
Cc1ccc(NC(=O)C2CCCN(S(=O)(=O)c3c(C)noc3C)C2)nc1 (centres undefined) | -14.3% | -1.0% | -15.4 | -0.9% | 3.5%
Cc1ccc(-n2c(N)c(C(N)=O)sc2=S)c(C)c1 | 11.9% | -7.6% | -26.1 | 14.7µM* | 2.1%
COc1ccc2c(c1)[C@@H](NC(=O)OCc1ccccc1)[C@H](C)[C@@H](c1ccccc1)N2Cc1ccccn1 | x | x | -26.9 | x | x
Cc1nc2ccccn2c1C(=O)CSc1ccccc1Cl | u | -0.6% | -65.7* | u | -14.3%
COc1c(C)cc(C(O)c2ncc(-c3ccc(C(F)(F)F)cc3)[nH]2)cc1C (centres undefined) | x | x | 29.2 | x | x
C[C@H]1COC2=C1C(=O)C(=O)c1c2ccc2c1CCCC2(C)C | u | u | x | u | 3.98µM*
Cc1coc2c1C(=O)C(=O)c1c-2ccc2c1CCCC2(C)C | u | 17.7µM*! | u | u | 10µM*
Cn1c(=O)c2c(nc(CN3CCC(C(N)=O)CC3)n2Cc2c(Cl)cccc2Cl)n(C)c1=O | 11.7µM* | -6.3% | 81.8 | x | 6.2%
Cc1cc(C)nc(SCc2nnc(SCC#N)n2-c2cccc(Cl)c2)n1 | 7.38µM* | 1.7% | -7.5 | u | 5.9%
CCn1c(C)nc2cc(-c3nnc(-c4c(-c5ccccc5)noc4C)o3)ccc21 | 9.28µM* | 6.3% | -40.0 | -3.4% | -0.4%
Cc1ccc(NC(=O)C2CCCN(S(=O)(=O)c3c(C)noc3C)C2)cc1F (centres undefined) | u | 10.0% | 45.9 | 2.33µM* | 0.5%
C/C(=N\NC(=S)Nc1c(C)cccc1C)c1cc2ccccc2o1 | u | 8.8% | -33.0 | 11.7µM* | -0.3%
Cc1ccc(N2CC(C(=O)N3CCC(c4nc5ccccc5[nH]4)CC3)CC2=O)cc1C (centres undefined) | u | x | -18.9 | 10.4µM* | -2.1%
O=C(c1ccc(Br)o1)N1CCC(c2nc3ccccc3[nH]2)CC1 | u | x | -23.0 | u | 39.8µM*
CCC1CCCCN1Cc1ccc(CNS(=O)(=O)c2ccc3c(c2)oc(=O)n3C)o1 (centres undefined) | u | -12.6% | -16.6 | 1.5% | 79.4µM*
Cc1ccc(NC(=O)CCc2c(C)nc3ncnn3c2C)cc1Cl | x | x | -11.3 | x | 0.9%
CC(C)c1csc(CN2CCC(CO)(Cc3cccc(F)c3)CC2)n1 | u | -3.2% | -19.7 | u | 9.7%
O=C(CSc1nnnn1C1CC1)N1CCN(Cc2ccccc2F)CC1 | -0.6% | x | -69.0* | -21.2% | -1.7%
CC1(C#CC[N+]2(C)CCCCC2)CCC2C(O1)c1ccccc1OC2(C)C (centres undefined) | 11.7µM* | u | 9.2 | 3.7µM* | -1.2%
CCOc1ccc(/C=N/NC(=O)c2cc3c(OC)cccc3[nH]2)cc1 | u | 2.7% | -63.1* | u | -19.6%
Cc1oc2c(c1C(=O)N1CCC(C)CC1)C(=O)c1ccccc1C2=O | 0.233µM* | u | u | 0.0928µM* | -19.3%
CCOC(=O)C1=C(C)NC(=S)NC1c1ccc(OCC(=O)N2CCCCCC2)c(OC)c1 (centres undefined) | 0.0% | -14.5% | 2.3 | u | -7.6%
COc1cccc(CNC(=O)CSc2nc(=O)[nH]c3c2CCCC3)c1 | x | x | -17.8 | x | 5.9%
SMILES | Pf growth 48h | FBPA Giardia inh | HCMV inh | Pf growth 96h | Sm TGR block
CCN1C(=O)[C@@H]2[C@@H](c3ccc(-c4ccc(F)cc4)c(OC)c3)N3CCC[C@@]3(C(=O)OC)[C@@H]2C1=O | x | x | 21.7 | x | x
Cc1cccn2c(=O)c(/C=C(\C#N)S(=O)(=O)c3ccccc3)c(Oc3ccc(Cl)cc3)nc12 | u | 3.3% | 75.4 | 11.7µM* | 5.6%
Cn1c(=O)oc2cc(S(=O)(=O)Nc3ccccc3)ccc21 | 47.1% | 16.8% | -38.9 | 28.0% | 8.3%
Cc1ccc2nc(C3CCN(C(=O)c4ccco4)CC3)[nH]c2c1 | 38.7% | 1.0% | 25.4 | 32.4% | -14.9%
COc1ccc(OC)c(/C=N/NC(=O)c2cc3c(OC)cccc3[nH]2)c1 | -5.4% | -0.4% | -16.9 | -1.5% | 9.8%
COc1ccc(S(=O)(=O)N(C(=O)c2ccncc2)c2ccc3oc(C)c(C(C)=O)c3c2)cc1 | x | x | u | x | -28.8%
O=C(Nc1nnc(C2CC2)s1)C1COc2ccccc2O1 (centres undefined) | i | 4.0% | 39.9 | 235.3% | u
CCc1nc2ccc(C(=O)N3CCN(c4ccccc4)CC3)cn2c1N(CCC(C)C)CCN(C)C | x | x | -29.2 | x | x
CC(C)(C)c1cc(C(=O)N/N=C/c2ccc(O)cc2)n(-c2ccccc2)n1 | 9.28µM* | -0.2% | -10.3 | -8.1% | -0.7%
CN1c2c(nc(N)[nH]c2=O)NCC1CNc1ccc(C(=O)NC(CCC(=O)O)C(=O)O)cc1 (centres undefined) | 8.8% | x | x | 18.7% | x
COC(=O)C(CC(=O)c1ccc(Br)cc1)n1ccnc1 (centres undefined) | u | u | x | -30.0% | 0.282µM*
COC(=O)N1CCC2CC1c1c(Cl)cccc12 (centres undefined) | x | x | -15.7 | x | x
Cc1ccccc1NC(=O)NCCCN1CCN(c2ccccc2)CC1 | x | 5.9% | -7.6 | 2.33µM* | -1.4%
CCCCCN(C(=O)CCC(=O)OCCOc1cccc(C)c1)c1c(N)n(CCCC)c(=O)[nH]c1=O | -25.5% | x | -21.1 | u | 5.9%
CCC(C(=O)OC)n1cnc2scc(-c3ccc(C)c(C)c3)c2c1=O (centres undefined) | 13.1µM* | 5.6% | -21.8 | 0.0% | 11.9%

Screening results from PubChem.
